Compounds with a hit are over-represented: about 2.8% of the library has one in this group of screens.
IP6K1 inh: Primary qHTS assay for small molecule inhibitors of Inositol hexaphosphate kinase 1 (IP6K1); hit rate 0.81% among 140,000; Inositol hexakisphosphate kinase 1 (Homo sapiens), Q92551; activity change, % (series mostly up to about 58 µM); AID 1645851, 2021; IP6K1 kinase, ADP-Glo luminescence, 2 h; active compounds read low; in the data active = activity change below about -25%
Target sequence (Q92551 whole entry, looked up): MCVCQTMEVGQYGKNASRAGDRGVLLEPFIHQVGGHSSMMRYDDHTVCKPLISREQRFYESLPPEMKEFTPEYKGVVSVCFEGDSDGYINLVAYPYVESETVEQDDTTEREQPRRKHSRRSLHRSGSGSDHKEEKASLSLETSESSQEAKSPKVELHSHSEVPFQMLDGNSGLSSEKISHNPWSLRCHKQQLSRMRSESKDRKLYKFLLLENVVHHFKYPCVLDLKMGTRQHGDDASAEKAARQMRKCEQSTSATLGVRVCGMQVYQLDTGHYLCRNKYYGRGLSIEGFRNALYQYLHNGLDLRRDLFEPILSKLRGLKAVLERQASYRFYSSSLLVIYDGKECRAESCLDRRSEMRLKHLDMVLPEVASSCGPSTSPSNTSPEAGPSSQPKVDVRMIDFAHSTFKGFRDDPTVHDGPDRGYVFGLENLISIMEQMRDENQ
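ADP-Glo luminescence measures ADP made by human IP6K1 during a 2 h RT reaction with ATP/IP6 (mix at 1.3 mM/130 uM); top library doses 57.5 and 19.1 uM final.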
KDM5B inhibitor: Primary screen for KDM5B Histone Demethylases FDH-coupled qHTS; KDM5B demethylase, FDH-coupled NADH fluorescence (FDH is formaldehyde dehydrogenase); AID 1347165, 2019; Potency, µM (titrated, usually from 57.7 µM), usual class: inhibitors; Lysine-specific demethylase 5B (Homo sapiens), Q9UGL1; hit rate 2.6% among 220,000; active = well fitted inhibition curve with a large enough effect; inconclusive = small, poorly fitted or top-dose-only effect; inactive = no such curve, though single readings can be large or run the other way; note: nearly all actives have a fitted effect of over 70% in size
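Measured: NADH fluorescence change, 30 min, RT. System: KDM5BΔAP 200 nM final, H3K4me3 peptide, α-KG, Fe(II), ascorbate, NAD⁺ plus FDH, pH 7.5 HEPES. Compounds: titrated, 10 min pre-incubation with enzyme.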
Large screens that a line does not name were inactive; ! = repeats disagree.

OC1(CNc2cc(C(F)(F)F)nc(N3CCCC3)n2)CCCNCC1 (stereo not drawn)	KDM5B inhibitor 25µM
COc1cccc(Nc2ccc3c(n2)C(C)(C(=O)NCc2ccco2)CN(C)C3)c1 (stereo not drawn)	KDM5B inhibitor 28µM
CCOc1cc(Cl)c(C=O)cc1OC	none (no result: IP6K1 inh)
O=C(O)c1cc(-c2cncnc2)cc(S(=O)(=O)N2CCCCCC2)c1	none
O=C(NCc1nnc2ccc(-c3ccccc3)nn12)c1ccco1	KDM5B inhibitor 28µM
O=C(NC1CC1)C1CC(=O)N(c2n[nH]c3cccc(F)c23)C1 (stereo not drawn)	none
COc1ccccc1C1=NOC(C(=O)N2CCN(c3ccccc3)CC2)C1 (stereo not drawn)	none (no result: IP6K1 inh)
Cn1cc([C@@H](NC(=O)c2nc3ccccc3[nH]c2=O)C2CC(O)C2)cn1 (stereo partly drawn)	KDM5B inhibitor 32µM
Cc1nc(-c2ccccc2OC2CN(C(=O)c3cccc4[nH]ccc34)C2)no1	KDM5B inhibitor 28.2µM
Cc1noc(-c2nc(-c3cccc(Cl)c3)no2)n1	none
O=C(c1ccc(Cl)nc1)N1CCC(C(=O)N2CCC(N3CCOC3=O)CC2)CC1	none (no result: KDM5B inhibitor)
CC(C)=CCC1(CO)CCCN(Cc2cc(=O)n3cc(C)sc3n2)C1 (stereo not drawn)	KDM5B inhibitor 28µM
COc1ccc(N2CCCS2(=O)=O)cc1NS(=O)(=O)c1cc(C)ccc1C	none (no result: IP6K1 inh)
CC(C)(C)c1ccc(NC(=O)O[C@@H]2CO[C@H]3[C@@H]2OC[C@@H]3Nc2nccc(-c3ccc4c(c3)OCO4)n2)cc1	KDM5B inhibitor 28µM
CC1(COCC2CC2)COc2ccc(C(=O)NCc3ccc4c(c3)OCO4)cc2N1 (stereo not drawn)	KDM5B inhibitor inconclusive
CC1=C(C)CC(C(=O)NC2CCN(Cc3ccccc3)CC2)C(C(=O)O)C1 (stereo not drawn)	none (no result: IP6K1 inh)
COC(=O)CC1Oc2ccc(Cl)cc2-n2cc(-c3ccccc3)nc21 (stereo not drawn)	KDM5B inhibitor inconclusive
CN1CCN(c2ccc3ncc(Nc4ccc5c(c4)OCCO5)n3n2)CC1	none
O=C(NCC1CC1)c1cc(C2CC2)nc2onc(C3CCCNC3)c12 (stereo not drawn)	KDM5B inhibitor 89.1µM
COc1cccc(CCNC(=O)c2c(C)noc2-c2ccco2)c1	none
COCCNC(=O)CCc1cc2cc(OC)ccc2[nH]c1=O	KDM5B inhibitor 32µM
CC(C)c1ccc(N2C(=O)[C@@H]3C[C@@H](NC(=O)C4CCN(c5nccc(C(F)(F)F)n5)CC4)CCN3C2=O)cc1	KDM5B inhibitor 28.2µM
Cc1oc(-c2ccc(C(=O)NCc3cccnc3)cc2)nc1CSc1ccccc1	none (no result: IP6K1 inh)
CN1Cc2ccc(Nc3ccccc3)nc2C(C)(C(=O)NCc2ccc3c(c2)OCO3)C1 (stereo not drawn)	KDM5B inhibitor 40µM
COCCN1CCOc2nc(-c3cccc(OC)c3F)ncc2C1=O	KDM5B inhibitor inconclusive
O=C(NCC1CCN(c2cc(-c3ccc(F)cc3)[nH]n2)CC1)c1n[nH]c2c1CCCC2	none
CCC(=O)N1CCC(OC2CCN(Cc3cccnc3)CC2)CC1	none
CS(=O)(=O)c1ccc(CN2C[C@H](O)C[C@H]2c2nc(-c3cnccn3)no2)cc1	KDM5B inhibitor 35µM
COc1cccc([S+](=O)([O-])N2CCCC3(COc4ccccc4C(=O)N3)C2)c1 (stereo not drawn)	KDM5B inhibitor 25.1µM
COc1cc(OC)c(-c2c(-c3ccccc3)ncn2CCF)cc1OC	KDM5B inhibitor 25µM
O=C(NCC1CCCCC1)c1ccc2nc(-c3ccccn3)oc2c1	none (no result: KDM5B inhibitor)
O=C(NCC1(N2CCOCC2)CCSC1)Nc1ccc(F)cc1F (stereo not drawn)	none (no result: IP6K1 inh)
Cc1nnc(CN(C)c2ccc(-c3nc(-c4cccc(Cl)c4)no3)cn2)o1	KDM5B inhibitor 28µM
COc1ccc(-c2cc3nc4c(c(=O)n3[nH]2)CN(C(=O)Cc2ccc(NC(C)=O)cc2)CC4)cc1	KDM5B inhibitor 14µM
Cn1cc(CN2CCC(C3CCN(S(C)(=O)=O)CC3)C2)c2ccccc21 (stereo not drawn)	none
COCCN=C1Nc2ncccc2NC12CCCN(C(=O)c1cccc(OC)c1)C2 (stereo not drawn)	KDM5B inhibitor 31.6µM
COc1cccc(-c2cc3c(=O)n(CCNC(=O)c4ccc(F)cc4)ccn3n2)c1	KDM5B inhibitor 28.2µM
CN1CCN(c2ccc3ncc(Nc4ccc(Cl)c(C(F)(F)F)c4)n3n2)CC1	KDM5B inhibitor 31.6µM
OCC1CN(c2ncccn2)CC12CCN(Cc1cccc(Cl)c1F)CC2 (stereo not drawn)	KDM5B inhibitor inconclusive
O=C(NCc1nnc2n1C(C(=O)O)CC2)c1ccccc1 (stereo not drawn)	KDM5B inhibitor 100µM
CCOC(=O)N1CCN(C(=O)c2cc3ccccc3n2C)CC1	none (no result: IP6K1 inh)
CC(=O)Nc1cccc(NC(=O)c2nn(Cc3ccccc3)c(=O)c3ccccc23)c1	none (no result: IP6K1 inh)
COc1cc(CC2CC(c3ccc(Cl)cc3)=NO2)cc2c1OCO2 (stereo not drawn)	none (no result: IP6K1 inh)
O=C(O)C1CCc2nnc(C3CCCN(C(=O)c4ccc5c(c4)OC(F)(F)O5)C3)n21 (stereo not drawn)	none
CC(C)c1ncc(-c2cc(C(=O)N(C)C(C)C)c3ccc(F)cc3n2)cn1	none
CCOc1ccc(CN2C(=O)c3ccccc3Sc3ccc(C(=O)NCc4ccco4)cc32)cc1	KDM5B inhibitor inconclusive
COc1ccc(-n2c(COc3ccc(Cl)cc3)nnc2SCC(=O)C(C)(C)C)cc1	none (no result: IP6K1 inh)
c1ccc2oc(-c3ccnc4ncnn34)cc2c1	none
COc1ccc(CN2C(=O)[C@@H]3C[C@@H](CN3Cc3cccs3)Oc3ccccc32)cc1	KDM5B inhibitor inconclusive
CN1CCC2(C1)CN(Cc1ccccc1)c1ccc(C(=O)NC3CCCCC3)cc12 (stereo not drawn)	KDM5B inhibitor inconclusive
CNC(=O)[C@@H](Cc1ccccc1)N1CCC[C@H]1C(=O)NCc1cccnc1	none
COCCN1Cc2ccc(NCc3ccccc3)nc2C(C)(C(=O)Nc2ccn(C)n2)C1 (stereo not drawn)	KDM5B inhibitor 35µM
COC(=O)c1ccccc1NC(=O)N1CCC[C@@H](O)[C@H](NC(=O)c2ccc(OCc3ccccc3)cc2)C1	KDM5B inhibitor 25.1µM
CC(=O)Nc1ccc(OCC(=O)O)nc1	none
COCC(=O)N1CCc2n[nH]c(=O)n2CC1	none
Cc1ncccc1C(=O)N1CCCN(C(=O)C2CC2)C(c2ccccc2)CC(=O)NCC1 (stereo not drawn)	none
NC(=O)c1cccc(-c2ncc3c(n2)OCCN(Cc2ccc(F)cc2F)C3=O)c1	none
COCCNC(=O)c1cc(C2CC2)nc2onc(C3CCCN3)c12 (stereo not drawn)	KDM5B inhibitor 56.2µM
O=C(Nc1nc(C23CC4CC(CC(C4)C2)C3)cs1)C1CCC1	none (no result: IP6K1 inh)
Cc1cccc(C(=O)NCC(c2cccs2)N2CCCC2)n1 (stereo not drawn)	none (no result: IP6K1 inh)
COCCNc1nc2c(c(=O)n(C)c(=O)n2C)n1Cc1cccc2ccccc12	none (no result: IP6K1 inh)
CCN(CC)C(=O)CCc1c(C)nn(-c2cccc(C)c2)c1Oc1ccc(F)cc1F	none
COC(=O)[C@@H]1Cc2c([nH]c3ccccc23)[C@H]2C[C@@H](NCCCn3ccnc3)C[C@@H](c3ccc(Cl)c(F)c3)N21	none
CCCNC(=O)CSc1nc(-c2ccccc2)[nH]c1S(=O)(=O)c1ccccc1	none (no result: IP6K1 inh)
Fc1ccccc1-c1cc2c(ccn2Cc2ccncc2)c(N2CCOCC2)n1	KDM5B inhibitor 28µM
Cc1cnc(C(=O)N2c3ccccc3CC2c2nc(C3CC3)no2)cn1 (stereo not drawn)	none (no result: KDM5B inhibitor)
O=S(=O)(NCCO)c1ccc(Cl)cc1	none (no result: IP6K1 inh)
O=C(NC(c1ccccc1)c1cc2ccccc2o1)C1CCOCC1 (stereo not drawn)	none (no result: IP6K1 inh)
C[S+](=O)([O-])Nc1cccc(-c2cc3c(ccn3Cc3ccncc3)c(N3CCOCC3)n2)c1	KDM5B inhibitor 3.2µM
NC(=O)c1cc[nH]c1C1CCCN(C(=O)CCc2nc3ccccc3s2)C1 (stereo not drawn)	none
CSCC(=O)N[C@H]1CCN2C(=O)N(c3ccc(C(C)C)cc3)C(=O)[C@@H]2C1	none
